Compound activity deposited in PubChem by National Center for Advancing Translational Sciences (NCATS).
Hits are enriched below; roughly 21% of the tested compounds scored in any of these assays.
RORgamma inh: qHTS for inhibitors of ROR gamma transcriptional activity; AID 2551, 2010; Nuclear receptor ROR-gamma (Mus musculus), P51450; 310,000 compounds, 5.4% hits; Potency, µM (titrated, usually from 53.6 µM), without a hit: at the highest dose activity change, negative = inhibition, hits mostly inhibitors; Drosophila S2 Gal4-RORgamma UAS-luciferase reporter, 20 h; note: potency is the fitted concentration of half-maximal effect; nearly all actives have a fitted effect of over 60% in size
Target sequence (P51450 whole entry, looked up, the tested form may be a part): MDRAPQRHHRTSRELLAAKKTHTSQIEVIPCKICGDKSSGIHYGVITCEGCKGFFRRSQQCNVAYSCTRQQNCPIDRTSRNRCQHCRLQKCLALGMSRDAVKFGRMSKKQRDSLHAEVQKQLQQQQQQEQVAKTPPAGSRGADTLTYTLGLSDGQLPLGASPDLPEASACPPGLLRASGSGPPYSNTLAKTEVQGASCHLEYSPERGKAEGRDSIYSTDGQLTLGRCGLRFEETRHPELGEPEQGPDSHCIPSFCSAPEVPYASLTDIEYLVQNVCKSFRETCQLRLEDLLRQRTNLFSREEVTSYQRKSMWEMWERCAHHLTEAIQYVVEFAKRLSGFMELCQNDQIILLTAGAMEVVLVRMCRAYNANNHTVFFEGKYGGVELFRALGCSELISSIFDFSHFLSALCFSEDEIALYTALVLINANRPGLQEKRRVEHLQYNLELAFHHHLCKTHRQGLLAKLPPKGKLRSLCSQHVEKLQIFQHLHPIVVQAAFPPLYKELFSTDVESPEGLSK
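Read-out: Photinus luciferase luminescence; inhibitors lower reporter signal. Insect Schneider cells with Gal4-ROR gamma fusion under metallothionein promoter, UAS reporter; 700 uM final copper sulfate induction, 20 hr, ambient temperature.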
ELG1 DNA repair: qHTS screen for small molecules that inhibit ELG1-dependent DNA repair in human embryonic kidney (HEK293T) cells expressing luciferase-tagged ELG1; HEK293T ELG1-luciferase reporter, luminescence, 16 h; DNA damage induced by 5-fluorouridine; Potency, µM (series often up to 46.1 µM), inactives show at the highest dose activity change, negative = inhibition, actives largely listed as inhibitors; 330,000 compounds, 2.3% hits; AID 504467, 2011; note: potency is the fitted concentration of half-maximal effect; nearly all actives have a fitted effect of over 55% in size
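Cells (2,000 per well) received 5-fluorouridine plus test compound or DMSO and were incubated 16 hr at 37 °C, 5% CO2. Luciferase activity was read by luminescence 30 min after ONE-Glo addition; signal suppression marked inhibition of damage-induced ELG1 function.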
Gal4-VP16 FLuc: VP16 counterscreen qHTS for inhibitors of ROR gamma transcriptional activity. Drosophila S2 Gal4-VP16 UAS-luciferase, luminescence, 20 h. Potency, µM (top dose mostly 53.6 µM), inactives show at the highest dose activity, negative = inhibition, usual class: inhibitors. 310,000 compounds, 3.5% hits. AID 2546, 2010;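 note: Gal4-VP16 expression switched on by copper sulfate through the metallothionein promoter; potency is the fitted concentration of half-maximal effect; nearly all actives have a fitted effect of over 50% in size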
IL-1B inflam inh: qHTS for Inhibitors of Inflammasome Signaling: IL-1-beta AlphaLISA Primary Screen; 360,000 compounds, 4.7% hits; activity change, % at 57.5 µM; THP-1 LPS/ATP IL-1B secretion, AlphaLISA, 16 h; stronger effect = lower value; in the data active = activity change below about -50%; inconclusive = mostly about -30% to -49%
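THP-1 cells pretreated 1 hr with compounds (up to 57.5 uM final), then stimulated with LPS (250 ng/mL final) plus ATP (1.25 mM final); secreted IL-1B measured by AlphaLISA after 16 hr, decreased signal indicating inhibition.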
DT40 TDP1 no CPT: qHTS for Inhibitors of human tyrosyl-DNA phosphodiesterase 1 (TDP1): qHTS in cells in absence of CPT. AID 686978, 2013. 420,000 compounds, 15% hits. Potency, µM (series often up to 46.2 µM), without a hit: top-dose activity change, negative = growth inhibition, actives largely listed as inhibitors. DT40 Tdp1-/- hTDP1 cells, no CPT, ATP luminescence, 48 h; note: potency is the fitted concentration of half-maximal effect; nearly all actives have a fitted effect of over 55% in size
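Stably hTDP1-transfected Tdp1-null chicken DT40 cells were treated with library compounds minus camptothecin and grown for at least 48 hr at 37 °C, after which cellular ATP was quantified by luminescence.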
TDP1 cell CPT: qHTS for Inhibitors of human tyrosyl-DNA phosphodiesterase 1 (TDP1): qHTS in cells in presence of CPT | chicken DT40 Tdp1-/-;hTDP1 cells + 20 nM CPT, ATP luminescence, 48 h | Potency, µM (titrated, usually from 46.2 µM), without a hit: at the top dose activity change, negative = growth inhibition, actives largely listed as inhibitors | 420,000 compounds, 12% hits | AID 686979, 2013; note: potency is the fitted concentration of half-maximal effect; nearly all actives have a fitted effect of over 55% in size
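Chicken DT40 Tdp1-/- cells complemented with human TDP1, 400 cells/well, exposed to compounds plus 20 nM camptothecin for at least 48 h at 37 C; viability read as ATP content by CellTiter-Glo luminescence.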
ELG1 FLuc counter: qHTS screen for small molecules that inhibit ELG1-dependent DNA repair: Hit Confirmation in Cell-Based Luciferin Assay; Potency, µM (titrated, usually from 46.1 µM), for the others: at the top dose activity change, negative = inhibition, actives largely listed as inhibitors; 350 compounds, 3% hits; cell-free firefly luciferase luminescence counter-screen, ViewLux; shares compounds with ELG1 DNA repair; note: potency is the fitted concentration of half-maximal effect
ELG1-Luc inh: HTS assay for small molecules that inhibit ELG1-dependent DNA repair in human embryonic kidney (HEK293T) cells expressing luciferase-tagged ELG1: Hit Confirmation; HEK293T ELG1-luciferase levels, luminescence; cells co-treated with 5-fluorouridine; shares compounds with ELG1 DNA repair; Potency, µM (top dose mostly 46.1 µM), for inactives: at the top dose activity change, negative = inhibition, hits mostly inhibitors; 670 compounds, 68% hits; note: potency is the fitted concentration of half-maximal effect; nearly all actives have a fitted effect of over 55% in size
ELG1-Luc MMS: inhibits ELG1-dependent repair under MMS stimulation in HEK293T cells | shares compounds with ELG1 DNA repair | HEK293T luciferase-tagged ELG1 level, MMS stimulated | Potency, µM (top dose mostly 46.1 µM), inactives show top-dose activity change, negative = inhibition, usual class: inhibitors | 670 compounds, 53% hits | AID 624249; note: potency is the fitted concentration of half-maximal effect; nearly all actives have a fitted effect of over 60% in size
ELG1 5-FU: qHTS screen for small molecules that inhibit ELG1-dependent DNA repair: Hit Confirmation with 5FU Viability | cell viability with 5-FU, ELG1-dependent repair | shares compounds with ELG1 DNA repair | 670 tested, under 10 active | Potency, µM (titrated, usually from 46.1 µM), inactives show top-dose activity change, negative = viability loss, usual class: cytotoxic;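 note: ELG1-luc HEK293T cells cotreated with 5-fluorouridine at 10 µM final; potency is the fitted concentration of half-maximal effect; viability measured 16 h after compound addition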
ELG1 MMS viab: qHTS screen for small molecules that inhibit ELG1-dependent DNA repair: Hit Confirmation with MMS Viability | shares compounds with ELG1 DNA repair | Cell viability with MMS, ELG1-dependent DNA repair | Potency, µM (series often up to 46.1 µM), without a hit: at the top dose activity change, negative = viability loss, actives largely listed as cytotoxic | 670 compounds, 33% hits;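 note: ELG1-luc HEK293T cells co-treated with 10 µM MMS; potency is the fitted concentration of half-maximal effect; viability read 16 h after compound addition; nearly all actives have a fitted effect of over 60% in size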
ELG1 unstim viab: qHTS screen for small molecules that inhibit ELG1-dependent DNA repair: Hit Confirmation with Unstimulated Viability Assay; shares compounds with ELG1 DNA repair; cell viability counter-screen, unstimulated, luminescence; 900 compounds, 8% hits; Potency, µM (highest dose often 45.9 µM), for the others: top-dose activity change, negative = loss of viability, most hits filed as cytotoxic;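 note: potency is the fitted concentration of half-maximal effect; compound exposure lasted 16 hours before reading; nearly all actives have a fitted effect of over 55% in size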
FLuc biochem: qHTS screen for small molecules that inhibit ELG1-dependent DNA repair: Hit Confirmation in Biochemical Luciferin Assay | 350 compounds, 10% hits | purified firefly luciferase, luminescence counter-screen | shares compounds with ELG1 DNA repair | Potency, µM (highest dose often 57.5 µM), inactives show at the highest dose activity, negative = inhibition, most hits filed as inhibitors; note: potency is the fitted concentration of half-maximal effect
* hit, by the source's call; u = inconclusive; x = no result given. Unless noted, calls come from the whole dose curve; as a rule, active = well fitted curve in the direction sought with a large enough effect; inconclusive = small, poorly fitted or top-dose-only effect, or another doubt; inactive = no such curve, though single readings can be large; an effect the other way counts as inactive or inconclusive. % is set by controls: 0 for no effect and ±100 for the full control effect.

SMILES | RORgamma inh | ELG1 DNA repair | Gal4-VP16 FLuc | IL-1B inflam inh | DT40 TDP1 no CPT | TDP1 cell CPT | ELG1-Luc inh | ELG1-Luc MMS | ELG1 5-FU | ELG1 MMS viab | ELG1 unstim viab | others
Fc1ccc(COc2ccc(Br)cc2CNCc2ccncc2)cc1 | -0.9% | u | -7.8% | -78.8* | u | u | 28.1µM* | u | -7.2% | u | u
CC(C(=O)OCC(=O)NC1CCCCC1)N1C(=O)c2ccccc2C1=O (configuration not stated) | x | 11.5% | x | 7.2 | -1.3% | -2.3% | x | x | x | x | x
O=C(Nc1nc(-c2ccc3c(c2)OCCO3)cs1)c1ccc(S(=O)(=O)N2CCCCC2)cc1 | 11.5% | 4.11µM* | -10.8% | -78.9* | u | u | u | 2.81µM* | 7.3% | 3.53µM* | -18.4%
CCCCC(=O)NCCNC(=O)c1cc(OCC(F)(F)F)ccc1OCC(F)(F)F | -1.6% | 4.9% | 0.8% | 8.3 | 3.3% | -9.1% | x | x | x | x | x
COc1ccc(-c2csc(NC(=O)c3ccc(OCC(=O)N4CCOCC4)c(OC)c3)n2)cc1OC | 0.3% | 4.61µM* | -9.9% | -94.5* | 14.6µM* | 16.4µM* | 3.97µM* | 14.1µM* | u | 25µM* | 15.8µM*
CCCCn1c(N)c(-c2nc3ccccc3o2)c2c([N+](=O)[O-])nn(C)c(=O)c21 | -4.4% | u | -16.1% | -11.6 | 17.3% | -0.2% | u | 8.6% | u | 11.6% | -0.2%
CCCCCn1c(N)c(-c2nc3ccccc3s2)c2c([N+](=O)[O-])nn(C)c(=O)c21 | -18.7% | 0.731µM* | -3.1% | -28.5 | u | u | 5µM* | 28.1µM* | u | u | -4.4% | ELG1 FLuc counter=u;FLuc biochem=-9.3%
COC1=C(N)C(=O)c2nc(-c3nc(C(=O)O)c(C)c(-c4ccc(OC)c(OC)c4O)c3N)ccc2C1=O | 14.1µM* | 0.82µM* | u | -106.3* | 0.103µM* | 0.0411µM* | 1.12µM* | 0.0397µM* | 2.23µM* | 0.0561µM* | 1.12µM* | ELG1 FLuc counter=2.5µM*;FLuc biochem=-8.4%
Cc1nn(CC(=O)NCCc2ccccc2Cl)c(=O)c2nn(-c3ccccc3)c(C)c12 | x | x | x | x | -21.6% | -21.8% | x | x | x | x | x
Cc1cc(/C=C(\C#N)C(=O)O)c(C)n1-c1ccc(Br)cc1 | -3.4% | -5.8% | -2.8% | -2.6 | 3.6% | -28.7% | x | x | x | x | x
CCc1nc2nc(C)c(NS(=O)(=O)c3ccc(C(C)(C)C)cc3)c(=O)n2[nH]1 | x | x | x | x | 2.2% | 6.8% | x | x | x | x | x
COc1ccccc1C(=O)Nc1ccc(-c2nc3cc(C)cc(C)c3o2)cc1 | x | x | x | x | -15.2% | -8.2% | x | x | x | x | x
Cc1nc2cc(-c3ccccc3)nn2c(N)c1-c1ccccc1 | x | u | x | -1.0 | u | -11.4% | x | x | x | x | -0.2% | ELG1 FLuc counter=58.1%;FLuc biochem=0.366µM*
CN(C)c1ccnc2sc3c(=O)n(-c4ccccc4)cnc3c12 | 14.4% | 11.6µM* | 1.7% | 0.2 | -24.9% | u | 15.8µM* | u | 13.5% | 0.2% | u | ELG1 FLuc counter=11.7%;FLuc biochem=-9.8%
Cc1ccccc1-n1c(SCC(=O)c2c(N)n(C)c(=O)n(C)c2=O)nc2sc3c(c2c1=O)CCCC3 | -7.0% | 1.64µM* | -14.2% | 9.6 | 23.1µM* | 18.4µM* | 2.5µM* | -16.9% | u | -1.1% | -15.8% | ELG1 FLuc counter=-6.9%;FLuc biochem=-2.0%
CC(C)/C(O)=C1/C(=O)OC(c2ccoc2)[C@@]2(C)C(O)C(O)[C@@]34OC5(C)OC67CC(C)(C(O)[C@@]6(O)C(O)[C@@]3(O5)C12)C(CC(=O)O)[C@@]74C (some centres not stated) | 23.9% | x | 16.7% | x | -4.5% | 10.2% | x | x | x | x | x
Nc1ccc2cccnc2c1 | x | x | x | x | -28.6% | u | x | x | x | x | -9.5%
C[C@@H]1CN([C@@H](C)CO)C(=O)CCCn2nncc2CO[C@@H]1CN(C)S(=O)(=O)c1ccc2ccccc2c1 | x | x | x | u | -19.0% | u | x | x | x | x | x
CC(C)NC(=O)CS(=O)(=O)c1ccccc1 | -13.1% | -0.4% | -12.2% | 5.4 | -11.6% | -1.8% | x | x | x | x | x
O=C1O[C@@H](c2ccccc2)C[C@@H](O)C(=O)CCCCc2ccccc21 | x | x | x | 17.6 | u | u | x | x | x | x | x
CCOC(=O)c1[nH]c(C)c(C(=O)Nc2ccc(C)c(C)c2)c1C | u | -0.1% | 5.1% | -5.0 | u | u | x | x | x | x | x
